From the supplement of paper PMC11732987, “Enantioselective OTUD7B fragment discovery through chemoproteomics screening and high-throughput optimisation” (Communications Chemistry, 2025)

Legend:
Experiment in all cases: log2 ratio of Biotin-Ahx-Ub-VS probe labelling (fragment/DMSO); higher = less target engagement (more negative = stronger competition), active = hit call of the paper (q ≤ 0.05, log2 ratio ≤ -1)
Conditions in all cases: compound concentration: 200 uM; treatment time: 3 h
ALG13 = target: T1, ALG13 (UniProt Q9NP73)
T1 sequence (whole entry): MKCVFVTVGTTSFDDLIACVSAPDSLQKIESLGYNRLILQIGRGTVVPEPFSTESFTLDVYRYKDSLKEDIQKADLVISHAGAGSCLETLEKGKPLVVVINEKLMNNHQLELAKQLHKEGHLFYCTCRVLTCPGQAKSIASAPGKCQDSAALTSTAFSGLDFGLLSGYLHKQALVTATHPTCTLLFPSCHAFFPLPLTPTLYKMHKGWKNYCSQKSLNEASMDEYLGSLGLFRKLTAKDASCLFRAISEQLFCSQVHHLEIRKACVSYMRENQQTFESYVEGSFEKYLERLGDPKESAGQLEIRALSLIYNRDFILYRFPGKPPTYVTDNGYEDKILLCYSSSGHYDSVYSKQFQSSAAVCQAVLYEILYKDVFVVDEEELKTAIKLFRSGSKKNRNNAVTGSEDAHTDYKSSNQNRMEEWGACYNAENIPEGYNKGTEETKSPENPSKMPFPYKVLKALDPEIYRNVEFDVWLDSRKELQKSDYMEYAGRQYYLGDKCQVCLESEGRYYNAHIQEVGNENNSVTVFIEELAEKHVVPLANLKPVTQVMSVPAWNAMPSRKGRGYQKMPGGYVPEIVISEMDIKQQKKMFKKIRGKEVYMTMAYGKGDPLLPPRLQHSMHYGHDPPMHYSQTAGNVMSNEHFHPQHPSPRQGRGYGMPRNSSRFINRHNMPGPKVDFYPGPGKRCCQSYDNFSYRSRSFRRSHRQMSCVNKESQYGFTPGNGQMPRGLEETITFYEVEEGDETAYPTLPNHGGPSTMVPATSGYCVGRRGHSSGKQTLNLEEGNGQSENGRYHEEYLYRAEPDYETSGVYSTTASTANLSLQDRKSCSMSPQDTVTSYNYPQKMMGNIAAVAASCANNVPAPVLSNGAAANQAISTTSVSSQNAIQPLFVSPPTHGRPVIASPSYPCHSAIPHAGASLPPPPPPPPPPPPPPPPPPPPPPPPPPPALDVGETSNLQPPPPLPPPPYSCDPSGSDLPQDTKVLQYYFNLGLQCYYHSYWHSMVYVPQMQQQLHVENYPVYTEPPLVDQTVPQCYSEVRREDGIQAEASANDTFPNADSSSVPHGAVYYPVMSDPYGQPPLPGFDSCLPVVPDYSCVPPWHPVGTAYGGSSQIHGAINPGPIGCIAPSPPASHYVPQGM
Outline: (§1)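 Triplicate samples of HEK293T lysate, 495 µg each, received fragment at 200 µM or vehicle for 3 h, followed by Biotin-Ahx-Ub-VS (0.5 µM final) for 1 h. After NeutrAvidin enrichment of labelled DUBs and LysC/trypsin digestion, peptides were run by diaPASEF LC-MS/MS. The values are average log2 fragment/vehicle ratios from global-median-normalised Spectronaut label-free quantities, tested by unpaired t-test on proteins having ≥2 unique peptides.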

ATXN3 = ATXN3 (UniProt P54252)
Chain of ATXN3 (P54252 whole entry): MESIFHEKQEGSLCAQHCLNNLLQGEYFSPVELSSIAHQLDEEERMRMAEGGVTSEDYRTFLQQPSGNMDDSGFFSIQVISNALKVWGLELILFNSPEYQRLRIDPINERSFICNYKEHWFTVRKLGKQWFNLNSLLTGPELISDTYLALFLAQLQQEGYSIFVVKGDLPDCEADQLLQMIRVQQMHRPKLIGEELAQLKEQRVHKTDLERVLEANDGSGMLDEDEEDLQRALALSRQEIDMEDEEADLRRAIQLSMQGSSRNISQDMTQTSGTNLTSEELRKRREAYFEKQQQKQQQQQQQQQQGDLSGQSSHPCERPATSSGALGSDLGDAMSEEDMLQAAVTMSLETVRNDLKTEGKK
Outline: as §1

BAP1 = target: T2, BAP1 (UniProt Q92560)
T2 sequence (whole entry): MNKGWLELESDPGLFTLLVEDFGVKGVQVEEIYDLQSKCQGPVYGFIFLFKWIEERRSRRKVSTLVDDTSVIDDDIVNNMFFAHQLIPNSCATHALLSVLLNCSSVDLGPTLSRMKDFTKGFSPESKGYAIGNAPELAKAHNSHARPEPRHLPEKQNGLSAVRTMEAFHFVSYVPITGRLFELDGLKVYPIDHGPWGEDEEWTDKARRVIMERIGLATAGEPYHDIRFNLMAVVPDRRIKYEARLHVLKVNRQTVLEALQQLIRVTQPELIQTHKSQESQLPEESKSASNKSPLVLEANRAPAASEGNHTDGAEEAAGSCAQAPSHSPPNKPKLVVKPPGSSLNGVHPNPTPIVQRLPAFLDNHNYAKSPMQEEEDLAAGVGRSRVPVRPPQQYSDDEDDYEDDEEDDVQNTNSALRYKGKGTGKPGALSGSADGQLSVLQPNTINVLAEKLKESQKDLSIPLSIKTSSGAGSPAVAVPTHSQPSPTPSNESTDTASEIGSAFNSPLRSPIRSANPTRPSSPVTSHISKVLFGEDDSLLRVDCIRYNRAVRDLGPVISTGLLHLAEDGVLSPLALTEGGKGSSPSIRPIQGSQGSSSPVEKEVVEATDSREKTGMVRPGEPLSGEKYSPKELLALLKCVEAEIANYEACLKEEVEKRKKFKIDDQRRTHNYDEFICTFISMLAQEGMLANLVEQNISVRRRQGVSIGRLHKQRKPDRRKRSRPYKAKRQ
Outline: as §1

EIF3F = EIF3F (UniProt O00303)
Chain of EIF3F (O00303 whole entry): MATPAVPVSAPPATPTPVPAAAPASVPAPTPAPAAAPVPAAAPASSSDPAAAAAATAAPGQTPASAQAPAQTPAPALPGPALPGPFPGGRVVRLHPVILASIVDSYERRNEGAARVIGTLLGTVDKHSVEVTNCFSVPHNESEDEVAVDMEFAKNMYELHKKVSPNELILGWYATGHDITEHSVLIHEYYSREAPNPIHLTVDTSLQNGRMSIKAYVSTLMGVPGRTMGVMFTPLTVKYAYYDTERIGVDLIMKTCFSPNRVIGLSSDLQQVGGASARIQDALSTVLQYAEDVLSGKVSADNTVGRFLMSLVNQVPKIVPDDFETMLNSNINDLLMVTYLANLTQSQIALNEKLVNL
Outline: as §1

EIF3H = EIF3H (UniProt O15372)
Chain of EIF3H (O15372 whole entry): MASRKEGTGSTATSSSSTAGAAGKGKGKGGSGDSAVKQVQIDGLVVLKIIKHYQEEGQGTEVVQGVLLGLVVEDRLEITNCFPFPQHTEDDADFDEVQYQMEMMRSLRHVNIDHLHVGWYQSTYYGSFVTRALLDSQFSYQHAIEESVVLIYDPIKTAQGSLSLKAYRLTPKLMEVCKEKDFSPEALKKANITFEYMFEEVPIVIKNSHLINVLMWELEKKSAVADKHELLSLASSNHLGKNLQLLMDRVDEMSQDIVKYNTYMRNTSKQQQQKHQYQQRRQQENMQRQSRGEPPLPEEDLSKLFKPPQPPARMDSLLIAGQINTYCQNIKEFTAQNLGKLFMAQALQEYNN
Outline: as §1

FAM105A = target: T3, FAM105A (UniProt Q9NUU6)
T3 sequence (whole entry): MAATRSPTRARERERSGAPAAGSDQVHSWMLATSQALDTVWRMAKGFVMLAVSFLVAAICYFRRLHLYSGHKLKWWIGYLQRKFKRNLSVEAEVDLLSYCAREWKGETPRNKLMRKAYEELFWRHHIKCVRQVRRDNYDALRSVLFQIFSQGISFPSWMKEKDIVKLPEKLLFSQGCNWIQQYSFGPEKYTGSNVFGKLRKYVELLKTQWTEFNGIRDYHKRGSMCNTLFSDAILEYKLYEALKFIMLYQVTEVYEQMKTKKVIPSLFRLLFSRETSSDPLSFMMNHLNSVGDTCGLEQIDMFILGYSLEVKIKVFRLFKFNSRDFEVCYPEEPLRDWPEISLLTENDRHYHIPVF
Outline: as §1

OTUB1 = OTUB1 (UniProt Q96FW1)
Chain of OTUB1 (Q96FW1 whole entry): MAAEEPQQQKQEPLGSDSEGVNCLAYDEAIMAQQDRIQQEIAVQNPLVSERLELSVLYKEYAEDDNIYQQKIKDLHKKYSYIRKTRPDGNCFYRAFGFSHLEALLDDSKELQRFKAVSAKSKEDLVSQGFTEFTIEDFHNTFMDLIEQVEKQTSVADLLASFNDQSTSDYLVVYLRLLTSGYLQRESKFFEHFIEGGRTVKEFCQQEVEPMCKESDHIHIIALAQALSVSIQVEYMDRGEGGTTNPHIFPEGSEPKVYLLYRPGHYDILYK
Outline: as §1

OTUD4 = target: T4, OTUD4 (UniProt Q01804)
T4 sequence (whole entry): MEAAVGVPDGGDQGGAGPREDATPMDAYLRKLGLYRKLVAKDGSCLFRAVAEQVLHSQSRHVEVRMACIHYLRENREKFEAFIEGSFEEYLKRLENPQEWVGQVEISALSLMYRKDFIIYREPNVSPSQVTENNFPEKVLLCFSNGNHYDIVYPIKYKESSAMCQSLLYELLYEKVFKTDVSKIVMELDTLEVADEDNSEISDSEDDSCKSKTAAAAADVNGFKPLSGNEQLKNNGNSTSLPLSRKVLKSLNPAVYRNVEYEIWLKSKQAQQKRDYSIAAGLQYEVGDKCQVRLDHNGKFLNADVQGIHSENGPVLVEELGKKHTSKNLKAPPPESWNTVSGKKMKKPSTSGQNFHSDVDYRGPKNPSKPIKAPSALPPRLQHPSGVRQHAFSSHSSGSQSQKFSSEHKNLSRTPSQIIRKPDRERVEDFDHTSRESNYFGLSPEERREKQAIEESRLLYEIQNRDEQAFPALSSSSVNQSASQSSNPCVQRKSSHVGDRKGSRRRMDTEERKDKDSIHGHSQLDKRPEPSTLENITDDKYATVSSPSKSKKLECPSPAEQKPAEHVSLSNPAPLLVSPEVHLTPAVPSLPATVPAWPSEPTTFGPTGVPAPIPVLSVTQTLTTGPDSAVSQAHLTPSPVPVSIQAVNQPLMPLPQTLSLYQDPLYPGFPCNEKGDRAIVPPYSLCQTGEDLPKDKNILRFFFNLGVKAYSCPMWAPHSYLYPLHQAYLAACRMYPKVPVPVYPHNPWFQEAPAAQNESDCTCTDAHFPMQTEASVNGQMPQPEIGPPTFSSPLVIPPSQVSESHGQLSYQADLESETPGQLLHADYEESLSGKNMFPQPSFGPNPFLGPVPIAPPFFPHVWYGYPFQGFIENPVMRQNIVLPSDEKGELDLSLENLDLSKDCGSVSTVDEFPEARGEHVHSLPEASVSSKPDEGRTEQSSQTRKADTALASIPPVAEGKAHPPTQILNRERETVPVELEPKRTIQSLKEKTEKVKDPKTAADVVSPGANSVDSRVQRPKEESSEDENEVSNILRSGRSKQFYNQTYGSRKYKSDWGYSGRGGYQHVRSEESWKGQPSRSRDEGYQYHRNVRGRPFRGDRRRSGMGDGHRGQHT
Outline: as §1

OTUD5 = target: T5, OTUD5 (UniProt Q96G74)
T5 sequence (whole entry): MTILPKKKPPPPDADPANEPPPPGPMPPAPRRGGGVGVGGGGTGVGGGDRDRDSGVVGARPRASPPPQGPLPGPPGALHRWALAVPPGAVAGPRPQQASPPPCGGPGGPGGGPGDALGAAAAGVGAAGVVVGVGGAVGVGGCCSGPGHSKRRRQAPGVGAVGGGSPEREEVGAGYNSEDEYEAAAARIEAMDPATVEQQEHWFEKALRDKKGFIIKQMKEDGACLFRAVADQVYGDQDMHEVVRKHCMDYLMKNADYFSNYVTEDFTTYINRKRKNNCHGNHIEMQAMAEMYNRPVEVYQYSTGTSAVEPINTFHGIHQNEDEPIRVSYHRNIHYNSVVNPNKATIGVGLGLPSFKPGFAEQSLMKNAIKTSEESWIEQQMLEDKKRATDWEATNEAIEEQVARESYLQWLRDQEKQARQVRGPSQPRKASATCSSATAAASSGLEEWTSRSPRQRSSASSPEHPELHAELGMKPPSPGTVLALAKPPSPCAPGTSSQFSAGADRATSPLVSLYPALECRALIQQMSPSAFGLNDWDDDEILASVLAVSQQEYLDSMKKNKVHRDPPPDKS
Outline: as §1

Measured: log2 ratio of Biotin-Ahx-Ub-VS probe labelling

O=C(CCl)N1CCC2(CCC(O)CC2)CC1
inactive: ALG13 -0.532 | ATXN3 -0.833 | BAP1 -0.626 | EIF3F -0.321 | EIF3H 0.288 | FAM105A 0.217 | OTUB1 -0.0501 | OTUD4 -0.206 | OTUD5 -0.29
